In PubChem BioAssay AID1851 (National Center for Advancing Translational Sciences (NCATS), 2009):
“And” between values parts separate entries of the source, which are not always exact repeats. Equal entries are not always repeated. Out of some 16,000 compounds screened, about 2,600 (16%) were called active. Another 20% or so got no clear call; they are omitted. The call rests on the fitted dose curve; in most records, active means well fitted curve in the direction sought with a large enough effect; inconclusive means small, poorly fitted or top-dose-only effect, or effect the other way; inactive means no such curve, though single readings can be large or run the other way. Only a selection was taken, and actives are over-represented in it overall. Some compounds were tested as several samples or in several runs, with calls that do not always agree.

target: Cytochrome P450 2D6 (Homo sapiens) (UniProt P10635); test: Cytochrome panel assay with activity outcomes; details: recombinant CYP, pro-luciferin dealkylation, luminescence, p450-cyp2d6; series mostly up to 57.1 µM; activity, negative = inhibition: at the top concentration
Sequence (P10635 whole entry, looked up): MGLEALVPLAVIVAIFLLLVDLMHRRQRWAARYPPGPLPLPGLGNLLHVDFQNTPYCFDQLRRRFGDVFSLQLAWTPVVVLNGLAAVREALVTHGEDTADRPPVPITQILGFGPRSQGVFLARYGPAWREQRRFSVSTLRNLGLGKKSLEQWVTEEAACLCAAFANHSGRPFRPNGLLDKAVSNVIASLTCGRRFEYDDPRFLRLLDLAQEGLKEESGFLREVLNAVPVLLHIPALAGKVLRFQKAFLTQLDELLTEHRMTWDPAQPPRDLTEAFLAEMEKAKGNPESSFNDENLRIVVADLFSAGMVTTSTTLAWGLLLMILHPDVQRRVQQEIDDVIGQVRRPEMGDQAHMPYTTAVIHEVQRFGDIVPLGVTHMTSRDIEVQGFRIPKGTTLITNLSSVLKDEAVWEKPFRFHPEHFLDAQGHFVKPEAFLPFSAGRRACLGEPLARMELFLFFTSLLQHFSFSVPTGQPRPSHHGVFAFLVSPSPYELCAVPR
Procedure: The P450 gene superfamily is involved in the metabolism and clearance of xenobiotics. This assay used various human CYP P450 isozymes to measure the dealkylation of various pro-luciferin substrates to luciferin. The luciferin is then measured by luminescence after the addition of a luciferase detection reagent. Pro-luciferin substrate concentration in the assay was equal to its KM for its CYP P450 isozyme. Inhibitors and some substrates limit the production of luciferin, and decrease measured luminescence.
NCGC Assay Protocol Summary:
1, Reagent, 2 uL, Isozyme and Pro-Luciferin
2, Library compounds, 23 nl, 40 uM to 0.24 nM dilution series
3, Controls, 23 nl, Isozyme specific inhibitor
4, Reagent, 2 uL, NADPH regeneration solution
5, Incubation time, 60 min, Isozyme specific temperature
6, Reagent, 4ul, Detection reagent
7, Incubation time, 20 min, Isozyme specific temperature
8, Detection, 1 sec, ViewLux luminescent read
The luciferase-based P450-GloTM Screening Systems were obtained from Promega (Madison, WI) for CYP 1A2 (V9770), CYP 2C9 (V9790), CYP2 C19 (V9880), CYP 2D6 (V9890), and CYP 3A4 Luciferin-PPXE (V9910) and were adapted for 1,536-well microplates and an automated protocol. The control compounds furafylline for 1A2 (F124), sulfaphenazole for CYP 2C9 (S0758), ketoconazole for CYP 2C19 (K1003), quinidine for 2D6 (Q3625), and ketoconazole for 3A4 (K1003) were purchased from Sigma Aldrich (St. Louis, MO). Recombinant P450 enzymes were obtained from baculovirus constructs expressed in insect cells (BD/Gentest).
Medium-binding white solid Kalypsys plates used. Mixtures kept on ice. 1A2: 10 nM 1A2, 100 uM Luc-ME, 100 mM KPO4; 2C9: 10 nM 2C9, 100 uM Luc-H, 25 mM KPO4; 2C19: 5 nM 2C19, 10 uM Luc-H EGE, 50 mM KPO4; 2D6: 5 nM 2D6, 30 uM Luc-ME EGE, 100 mM KPO4; 3A4: 10 nM, 25 uM Luc-PPXE. All amounts are reflected in their final concentration, working concentration is 2x.
NADPH regeneration solution: 1.3 mM NADP+, 3.3 mM glucose-6-phosphate, 3.3 mM MgCl2, 0.4 U/mL glucose-6-phosphate dehydrogenase for all isozymes, 200 mM KPO4 for 3A4. Mixture prepared at RT but kept on ice during automated run.
RT incubation in auxilliary plate hotel for 1A2, 2D6, and 3A4; 37C for 2C9 and 2C19.
Keywords: P450, CYP1A2, CYP2C19, CYP2C9, CYP2D6, CYP3A4, Luciferase, MLSMR, MLSCN, NIH Roadmap, qHTS, NCGC
On the % scale 0 is the no-effect control and ±100 the full control effect.

| Structure (SMILES) | activity, negative = inhibition | AC50 |
| --- | --- | --- |
| O=P(O)(O)C(Cl)(Cl)P(=O)(O)O | 11% (inactive) |  |
| C[C@@]12CC[C@H]3[C@@H](CC=C4C[C@H](OS(=O)(=O)O)CC[C@]43C)[C@H]1CCC2=O | 9.55% (inactive) |  |
| CCCN(CCC)C1Cc2cc(OC)c(OC)cc2C1 |  | 25.1 µM (active) and inactive |
| C[C@H](CCC(=O)O)[C@H]1CC[C@]2(C)[C@@H]3C(=O)C[C@H]4C(C)(C)[C@@H](O)CC[C@]4(C)[C@H]3C(=O)C[C@@]12C | -4.73% [at 11.4 µM] (inactive) |  |
| COC(=O)c1cc2c(cn1)[nH]c1ccccc12 | -1.19% (inactive) |  |
| CCCN(CCC)[C@@H]1CCc2ccc(O)cc2C1 |  | 794 nM (active) and inactive |
| CN(C)C(=O)Oc1cc(OC(=O)N(C)C)cc([C@@H](O)CNC(C)(C)C)c1 |  | 7.94 µM (active) |
| CN(C)CCC=C1c2ccccc2CCc2ccccc21 |  | 7.94 µM (active) |
| O=[N+]([O-])c1ccc(N2CCNCC2)cc1NC1CC1 | -26.8% (inactive) |  |
| Nc1nc(N)c(Cn2ccnc2)c(=O)[nH]1 | -11.4% [at 11.4 µM] (inactive) |  |
| Oc1ccc2c3c1O[C@@H]1c4[nH]c5c(c4C[C@@]4(O)[C@@H](C2)N(CC2CC2)CC[C@]314)C[C@]1(O)[C@@H]2Cc3ccc(O)c4c3[C@@]1(CCN2CC1CC1)[C@H]5O4 | -4.66% (inactive) |  |
| c1cncc(CNc2cc(-c3ccc4c(c3)OCO4)ncn2)c1 |  | 20 µM (active) |
| CC(N)Cc1ccccc1Sc1ccc(O)cc1 (stereo not drawn) |  | 10 µM (active) |
| CC(=O)NBr | 4.43% (inactive) |  |
| O=S(=O)(O)/C(=C\c1ccccc1)c1ccccc1 (tested in a mixture with another compound) | -7.27% [at 11.4 µM] (inactive) |  |
| Cc1ccc(C(=O)C2C(=O)c3ccccc3C2=O)cc1 |  | inactive |
| CS(=O)(=O)Nc1ccc(Cc2noc(-c3ccc4[nH]cc(CCN)c4c3)n2)cc1 |  | 0.126 µM (active) |
| O=C1NC(=S)NC(=O)C1=Cc1cccc2cc3ccccc3cc12 | -0.164% [at 11.4 µM] (inactive) |  |
| O=C(O)CS(=O)(=O)C(c1ccccc1)c1ccccc1 | 8.36% [at 11.4 µM] (inactive) |  |
| c1ccc(CN2CCC3(CCc4ccccc43)CC2)cc1 |  | 0.00631 µM (active) |
| O=C(Nc1ccc(F)cc1F)c1cccnc1Oc1cccc(C(F)(F)F)c1 | 9.56% (inactive) |  |
| C[C@H](Br)C(=O)N[C@H](CO)C(=O)O | 5.11% [at 11.4 µM] (inactive) |  |

| Structure (SMILES) | activity, negative = inhibition | AC50 |
| --- | --- | --- |
| CC[C@H](C(=O)[C@H](C)[C@H](O)[C@H](C)CCc1ccc(C)c(O)c1C(=O)O)[C@H]1O[C@](CC)([C@@H]2CC[C@@](O)(CC)[C@H](C)O2)C[C@H]1C | 1.12% [at 25.6 µM] (inactive) |  |
| CCCCc1nc2ccccc2c(=O)n1-c1ccccc1[N+](=O)[O-] | -22.1% (inactive) |  |
| O=[N+]([O-])c1ccc(N2CCNCC2)cc1NCC1CCCO1 (stereo not drawn) | -5.92% (inactive) |  |
| C[C@H]1CC[C@@]2(NC1)O[C@@H]1C[C@@H]3[C@@H]4CC=C5C[C@@H](O)CC[C@]5(C)[C@@H]4CC[C@]3(C)[C@H]1[C@@H]2C | 7.13% [at 11.4 µM] (inactive) |  |
| c1ccc(CCN2CCOCC2)nc1 | 13.9% [at 11.4 µM] (inactive) |  |
| CCC12CN3CC(CC)(CN(C1)C3c1cccnc1)C2=O (stereo not drawn) | -5.29% (inactive) |  |
| COc1cc2c(cc1OC)[C@H](C)NCC2 | -5.44% [at 25.6 µM] (inactive) |  |
| CNC(=S)NC1CC2CCCC(C1)N2CC(C)C (stereo not drawn) |  | 5.01 µM (active) |
| Oc1ccc2c3c1O[C@H]1c4[nH]c5c(c4C[C@@]4(O)[C@@H](C2)N(CC2CC2)CC[C@]314)C[C@]1(O)[C@H]2Cc3ccc(O)c4c3[C@@]1(CCN2CC1CC1)[C@@H]5O4 | -4.33% (inactive) |  |
| CC[C@]1(OC(=O)CN)C(=O)OCc2c1cc1n(c2=O)Cc2cc3ccccc3nc2-1 | -0.998% [at 11.4 µM] (inactive) |  |
| CC(=O)NCCc1c[nH]c2ccccc12 | 1.29% (inactive) |  |
| C=CCN1C(=O)NC(=O)/C(=C/c2cccn2C)C1=O | 26.3% (inactive) |  |
| O=C1C[C@@H](c2ccc(O)cc2)Oc2cc(O)cc(O)c21 | -8.7% [at 25.6 µM] (inactive) |  |
| C=CCN1CC[C@@]23c4c5ccc(O)c4O[C@H]2/C(=N\N=C2/CC[C@@]4(O)[C@H]6Cc7ccc(O)c8c7[C@@]4(CCN6CC=C)[C@@H]2O8)CC[C@]3(O)[C@@H]1C5 | -18.6% (inactive) |  |
| O=C(Nc1ccccc1)N1CCC2(CC1)CCN(C(=O)Oc1ccccc1)CC2 | -14.2% (inactive) |  |
| Oc1ccc2c3c1O[C@H]1c4[nH]c5ccccc5c4C[C@]4(O)[C@H](C2)N(CC2CC2)CC[C@@]314 |  | 2.51 µM (active) and 631 nM (active) |
| C=C(C)CN1CC[C@@]23c4c5ccc(O)c4O[C@H]2c2[nH]c4ccccc4c2C[C@]3(O)[C@@H]1C5 | 1.9% (inactive) |  |
| Clc1ccc(C2=CCC[C@H]3CC[C@@H]2N3)cn1 | -1.47% (inactive) |  |
| NCCc1c[nH]c2ccc(O)cc12 | -15.6% (inactive) |  |
| c1ccc(CN2CCC3(CCNCC3)CC2)cc1 | -16.1% (inactive) |  |
| C[N+]1([O-])[C@@H]2CC(OC(=O)[C@@H](CO)c3ccccc3)C[C@@H]1[C@H]1O[C@H]12 (stereo partly drawn) |  | inactive |
